Results filed as inconclusive are left out. Calls of active or inactive are those of the source. Unless noted, the call rests on the fitted dose curve; in most records, active means well fitted curve in the direction sought with a large enough effect in the repeat runs; inconclusive means weak or mixed curves; inactive means no such curve, though single readings can be large; an effect the other way counts as inactive or inconclusive.
Legend:
[1] = target: Nuclear receptor subfamily 1 group I member 3 (Homo sapiens) (UniProt Q14994); assay: qHTS assay to identify small molecule agonists of the constitutive androstane receptor (CAR) signaling pathway (AID 1224839); further: series mostly up to about 92 µM; nearly all actives have a fitted effect of over 15% in size
Procedure, shortened: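 A 15-concentration quantitative screen uses HepG2 cells co-transfected stably with human CAR and CYP2B6-2.2kb reporter. Treatment lasts 24 h with 0.75 uM PK11195 final present; ONE-Glo luminescence is the signal.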

[2] = qHTS assay to identify small molecule antagonists of the estrogen related receptor signaling pathway with the pleiotropic PPARgamma coactivator (PGC) from Tox21 10K library - cell viability counter screen (AID 1224840; active means well fitted cell-killing curve with a large enough effect in the repeat runs, not every such curve was filed as active; further: nearly all actives have a fitted effect of over 40% in size)
Procedure, shortened: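 Fluorescence read-out of CellTiter-Fluor viability reagent, added after cells had been exposed to compound in DMSO for 17.5 h at 37 C; 30 min development at 37 C/5% CO2. Cells: PGC/ERR line, 2,000/well.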

[3] = target: Thyrotropin receptor (Homo sapiens) (UniProt P16473); assay: qHTS assay to identify small molecule agonists of the thyroid stimulating hormone receptor (TSHR) signaling pathway (AID 1224843; calls by dose curve; further: nearly all actives have a fitted effect of over 45% in size)
Procedure, shortened: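 HEK293/TSHR, 800 cells/well; cpd 30 min RT; add cAMP-d2 + anti-cAMP-cryptate, 1 h RT; fluorescence read on plate reader. 15-pt titration, n=3.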

[4] = qHTS assay to identify small molecule agonists of the hypoxia (HIF-1) signaling pathway - cell viability counter screen (AID 1224844; calls by dose curve; further: nearly all actives have a fitted effect of over 50% in size)
Procedure, shortened: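 CellTiter-Glo luminescence read-out, 30 min RT, taken in the same wells as the beta-lactamase HRE reporter assay; HRE-bla ME-180 cells, 0.5% dialyzed FBS, 17 hr compound treatment at 37C, 5% CO2.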

[5] = qHTS assay to identify small molecule agonists of H2AX (AID 1224845; active means well fitted activation curve with a large enough effect in the signal ratio in the repeat runs, not every such curve was filed as active; the % refers to the signal ratio)
Procedure, shortened: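 Wild-type CHO-K1 cells, plated overnight, exposed 3hr at 37C to 15 concentrations (0.76% DMSO final). Lysed, then HTRF anti-pH2AX (S139) cryptate and anti-H2AX-d2 antibodies, 24 hr room temperature; 665/620 nm emission read.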

[6] = qHTS assay to identify small molecule agonists of the hypoxia (HIF-1) signaling pathway (AID 1224846; active means well fitted activation curve with a large enough effect in the signal ratio in the repeat runs, not every such curve was filed as active; the % refers to the signal ratio)
Procedure, shortened: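 Beta-lactamase FRET read-out (CCF4-AM substrate) from ME-180 cells carrying an HRE-driven bla reporter, after 17 hrs compound exposure at 37C/5% CO2. Cells were seeded at 2,000 per well in 0.5% dialyzed FBS medium and preincubated 5 hrs.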

[7] = qHTS assay to identify small molecule agonists of H2AX - cell viability counter screen (AID 1224847; calls by dose curve; further: top concentration of the series differs between compounds; nearly all actives have a fitted effect of over 30% in size)
Procedure, shortened: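 We seed wild-type CHO-K1 cells overnight, treat them for 3 hr at 37C with compounds in 15-concentration series, and quantify remaining viability by CellTiter-Glo luminescence.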

[8] = qHTS RealTime-Glo MT Cell Viability Assay in HEK293 cells - 32 hour (AID 1224868); further: top concentration of the series differs between compounds; nearly all actives have a fitted effect of over 50% in size
Procedure, shortened: (§1)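 Tox21 10K qHTS, HEK293, 600 cells/well, RealTime-Glo reagent co-dispensed with cells; 5 h preincubation, compound by pintool, 37 C, luminescence at 0–40 h.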

[9] = A CellTox Green Cytotoxicity Assay to monitor cytotoxicity in HEK293 cells - 0 hour (AID 1224869); further: nearly all actives have a fitted effect of over 50% in size
Procedure, shortened: (§2)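 Read-out: fluorescence of a cell-impermeant cyanine dye staining DNA of dead cells, proportional to cytotoxicity. HEK293, 600 cells/well with reagent, compound (23 nL DMSO) added after 5 h; reads at 0, 8, 16, 24, 32, 40 h.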

[10] = qHTS RealTime-Glo MT Cell Viability Assay in HepG2 cells - 40 hour (AID 1224870); further: nearly all actives have a fitted effect of over 50% in size
Procedure, shortened: (§3)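 HepG2 cells (600/well) mixed with RealTime-Glo MT reagent, settled 5 h at 37 C/5% CO2 before compound addition. Nonlytic NanoLuc luminescence from viable-cell prosubstrate reduction read repeatedly during 40 h treatment at 37 C.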

[11] = A CellTox Green Cytotoxicity Assay to monitor cytotoxicity in HEK293 cells - 40 hour (AID 1224871); further: nearly all actives have a fitted effect of over 45% in size
Procedure, shortened: as §2

[12] = qHTS RealTime-Glo MT Cell Viability Assay in HEK293 cells - 16 hour (AID 1224872)
Procedure, shortened: as §1

[13] = qHTS RealTime-Glo MT Cell Viability Assay in HEK293 cells - 40 hour (AID 1224874); details: RealTime-Glo luminescence; max response: stronger effect = lower value; further: nearly all actives have a fitted effect of over 50% in size
Procedure, shortened: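 Luminescence readout at each listed time point; HEK293, 600 cells/well, RealTime-Glo MT reagent added with cells; compounds pinned (23 nL in DMSO) after 5 h at 37 C; continuous culture at 37 C.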

[14] = qHTS RealTime-Glo MT Cell Viability Assay in HepG2 cells - 24 hour (AID 1224867); further: nearly all actives have a fitted effect of over 50% in size
Procedure, shortened: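 Cells + NanoLuc/prosubstrate dispensed (600 cells/well) → 5 h at 37 C/5% CO2 → compounds in DMSO transferred → 40 h incubation at 37 C, luminescence read at 0, 8, 16, 24, 32, 40 h.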

[15] = qHTS RealTime-Glo MT Cell Viability Assay in HepG2 cells - 8 hour (AID 1224873); further: nearly all actives have a fitted effect of over 55% in size
Procedure, shortened: as §3

[16] = A CellTox Green Cytotoxicity Assay to monitor cytotoxicity in HEK293 cells - 24 hour (AID 1224875); further: series mostly up to about 77 µM; nearly all actives have a fitted effect of over 45% in size
Procedure, shortened: as §2
On the % scale 0 is the no-effect control and ±100 the full control effect.

Chain of Nuclear receptor subfamily 1 group I member 3 (Homo sapiens) (Q14994 whole entry, looked up): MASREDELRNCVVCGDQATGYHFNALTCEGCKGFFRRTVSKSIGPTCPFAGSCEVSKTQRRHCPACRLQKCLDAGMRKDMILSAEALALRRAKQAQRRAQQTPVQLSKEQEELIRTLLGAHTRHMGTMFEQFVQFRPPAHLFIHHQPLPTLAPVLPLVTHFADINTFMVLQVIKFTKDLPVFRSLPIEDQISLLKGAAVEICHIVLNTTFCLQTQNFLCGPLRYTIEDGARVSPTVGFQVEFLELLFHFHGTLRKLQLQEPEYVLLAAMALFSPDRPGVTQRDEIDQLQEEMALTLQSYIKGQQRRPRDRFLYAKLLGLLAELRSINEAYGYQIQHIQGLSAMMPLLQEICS
Chain of Thyrotropin receptor (Homo sapiens) (P16473 whole entry, looked up): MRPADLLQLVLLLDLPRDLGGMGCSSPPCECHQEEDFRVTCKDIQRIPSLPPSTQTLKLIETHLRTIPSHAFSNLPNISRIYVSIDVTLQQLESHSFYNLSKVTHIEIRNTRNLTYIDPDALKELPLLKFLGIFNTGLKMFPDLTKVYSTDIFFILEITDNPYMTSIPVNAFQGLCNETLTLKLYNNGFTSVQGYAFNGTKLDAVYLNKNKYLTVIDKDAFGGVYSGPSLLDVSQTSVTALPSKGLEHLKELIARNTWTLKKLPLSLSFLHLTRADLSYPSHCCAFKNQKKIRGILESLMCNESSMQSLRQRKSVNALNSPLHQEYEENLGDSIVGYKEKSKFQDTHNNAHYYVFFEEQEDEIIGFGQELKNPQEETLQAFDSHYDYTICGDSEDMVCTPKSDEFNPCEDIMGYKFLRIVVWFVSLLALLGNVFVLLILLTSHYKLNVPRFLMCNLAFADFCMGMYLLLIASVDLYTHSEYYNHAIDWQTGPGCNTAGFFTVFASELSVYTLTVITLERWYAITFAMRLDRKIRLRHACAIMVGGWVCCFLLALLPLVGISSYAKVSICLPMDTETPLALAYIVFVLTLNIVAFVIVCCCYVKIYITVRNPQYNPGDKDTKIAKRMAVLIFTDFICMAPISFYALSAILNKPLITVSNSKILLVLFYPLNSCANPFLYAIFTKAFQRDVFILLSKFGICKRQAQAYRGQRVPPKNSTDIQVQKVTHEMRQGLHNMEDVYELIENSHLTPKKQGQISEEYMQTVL

COS(=O)(=O)O
inactive: Potency [1] | outcome [2] | outcome [3] | outcome [4] | outcome [5] | outcome [6] | outcome [7] | Potency [8] | Potency [9] | outcome [10] | Potency [11] | Potency [12] | max response [13] -1.57%

COc1ccc(CCO)cc1
inactive: Potency [1] | outcome [2] | outcome [3] | outcome [4] | outcome [5] | outcome [6] | outcome [14] | Potency [8] | Potency [9] | outcome [10] | Potency [11] | Potency [12] | outcome [15] | max response [13] 21.3% | Potency [16]

CN1C[C@@H]2C[C@H]1CN2c1cc2c(cc1F)c(=O)c(C(=O)O)cn2C1CC1
inactive: activation [1] -4.55% [at 19 µM] | viability change, negative = cytotoxic [2] 6.5% [at 19 µM] | activation [3] 1.11% [at 19 µM] | activity change, negative = cytotoxicity [4] 12.6% [at 15.8 µM] | activation (H2AX phosphorylation) [5] -0.432% [at 31.6 µM] | activation [6] -0.622% [at 15.8 µM] | activity change, negative = cytotoxicity [7] 4.25% [at 31.6 µM] | activity change, negative = cytotoxicity [14] 5.55% [at 15.8 µM] | activity change, negative = cytotoxic [8] 9.47% [at 15.8 µM] | cytotoxicity [9] -0.324% [at 15.8 µM] | activity change, negative = cytotoxic [10] 1.94% [at 15.8 µM] | cytotoxicity increase [11] -7.03% [at 15.8 µM] | activity change, negative = cytotoxicity [12] 1.79% [at 15.8 µM] | max response [13] 11.1% | activity change [16] -6.09% [at 15.8 µM, stronger effect = higher value]

CC(C)CCOC(=O)c1ccccc1
inactive: Potency [1] | outcome [2] | outcome [3] | outcome [4] | outcome [5] | outcome [6] | outcome [7] | outcome [14] | Potency [8] | outcome [10] | Potency [11] | Potency [12] | max response [13] -0.72%

C=CCCCCCCCC
inactive: Potency [1] | outcome [2] | outcome [3] | outcome [4] | outcome [5] | outcome [6] | outcome [7] | outcome [14] | Potency [8] | Potency [9] | outcome [10] | Potency [11] | Potency [12] | outcome [15] | max response [13] 1.11% | Potency [16]

C/C(=C1\CCOC(=O)S1)N(C=O)Cc1cnc(C)nc1N
inactive: Potency [1] | outcome [2] | outcome [3] | outcome [4] | outcome [5] | outcome [6] | outcome [7] | outcome [14] | Potency [8] | Potency [9] | outcome [10] | Potency [11] | Potency [12] | outcome [15] | max response [13] 3.03% | Potency [16]

Cc1ccccc1C(N)=O
inactive: Potency [1] | outcome [2] | outcome [3] | outcome [4] | outcome [5] | outcome [6] | outcome [7] | outcome [14] | Potency [8] | outcome [10] | Potency [11] | Potency [12] | outcome [15] | max response [13] 3%

Nc1nnnn1-c1ccccc1
inactive: Potency [1] | outcome [2] | outcome [3] | outcome [4] | outcome [5] | outcome [6] | outcome [7] | Potency [8] | outcome [10] | Potency [11] | Potency [12] | outcome [15] | max response [13] 0.0553% | Potency [16]

CC(C)NC(=O)c1ccc(C=O)cc1
inactive: Potency [1] | outcome [2] | outcome [3] | outcome [4] | outcome [5] | outcome [6] | outcome [7] | Potency [8] | Potency [9] | outcome [10] | Potency [11] | Potency [12] | outcome [15] | max response [13] 0.577% | Potency [16]

CC(CO)(CO)CO
inactive: Potency [1] | outcome [2] | outcome [3] | outcome [4] | outcome [5] | outcome [6] | outcome [7] | outcome [14] | Potency [8] | Potency [9] | outcome [10] | Potency [11] | Potency [12] | max response [13] 2.55% | Potency [16]

CCCCOC(=O)C(C)O (stereo not drawn)
inactive: Potency [1] | outcome [2] | outcome [3] | outcome [4] | outcome [5] | outcome [6] | outcome [7] | outcome [14] | Potency [8] | Potency [9] | outcome [10] | Potency [11] | Potency [12] | outcome [15] | max response [13] 11.1% | Potency [16]

C=CCSSCCC
inactive: Potency [1] | outcome [2] | outcome [3] | outcome [4] | outcome [5] | outcome [6] | outcome [7] | outcome [14] | outcome [10] | Potency [11] | Potency [16]

CCOc1cccc(N)c1
inactive: Potency [1] | outcome [2] | outcome [3] | outcome [4] | outcome [5] | outcome [6] | outcome [7] | Potency [8] | Potency [9] | outcome [10] | Potency [11] | Potency [12] | outcome [15] | max response [13] 2.76% | Potency [16]

CCCCOC(=O)[C@H](C)O
inactive: Potency [1] | outcome [2] | outcome [3] | outcome [4] | outcome [5] | outcome [6] | outcome [7] | Potency [8] | Potency [9] | outcome [10] | Potency [11] | Potency [12] | outcome [15] | max response [13] 1.9% | Potency [16]

COC(C)(OC)OC
inactive: Potency [1] | outcome [2] | outcome [3] | outcome [4] | outcome [5] | outcome [6] | outcome [7] | Potency [8] | Potency [9] | outcome [10] | Potency [11] | Potency [12] | outcome [15] | max response [13] 5.48% | Potency [16]

Cc1cc(C)c(C(=O)O)c(C)c1
inactive: Potency [1] | outcome [2] | outcome [3] | outcome [4] | outcome [5] | outcome [6] | outcome [14] | Potency [8] | Potency [9] | outcome [10] | Potency [11] | Potency [12] | outcome [15] | max response [13] 1.4%

N[C@@H](CSCCCO)C(=O)O
inactive: activation [1] 0.0803% [at 19 µM] | viability change, negative = cytotoxic [2] -0.0206% [at 19 µM] | activation [3] 0.239% [at 19 µM] | activity change, negative = cytotoxicity [4] 0.058% [at 15.8 µM] | activation (H2AX phosphorylation) [5] 1.1% [at 31.6 µM] | activation [6] -1.56% [at 15.8 µM] | activity change, negative = cytotoxicity [7] -1.29% [at 31.6 µM] | activity change, negative = cytotoxicity [14] 1.24% [at 15.8 µM] | activity change, negative = cytotoxic [8] 3.39% [at 15.8 µM] | cytotoxicity [9] -3.9% [at 15.8 µM] | activity change, negative = cytotoxic [10] 1.41% [at 15.8 µM] | cytotoxicity increase [11] -5.88% [at 15.8 µM] | activity change, negative = cytotoxicity [12] 2.66% [at 15.8 µM] | viability change, negative = cytotoxic [15] 1.95% [at 15.8 µM] | max response [13] 2.4% | activity change [16] 1.71% [at 15.8 µM, stronger effect = higher value]

Reference: PubChem BioAssay (Tox21)
